Inconclusive results are not listed. Active and inactive are the calls of the source. The calls were made as follows, unless noted: active = hit-call score of the fitted dose curve at least 0.9, where 1 is the maximum; inconclusive = response in the unintended direction; inactive = score below 0.9.

What is called AC50 is the concentration at which the activity in the assay is half-maximal.

Experiment [1] concerns IYD (gene 389434). Description: CCTE_GLTED_hIYD: CCTE's human Iodotyrosine Deiodinase (xIYD) Inhibition Assay, Great Lakes Toxicology and Ecology Division (GLTED) Lab (AID 2284317).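 Also: cell-free human IYD enzyme made in baculovirus insect cells; iodide freed from monoiodotyrosine measured by cerium arsenite color change at 420 nm.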 In a few lines:
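Cell-free; baculovirus/insect-cell hIYD + MIT substrate + chemical, 3 h. Dowex column cleanup, then Ce4+/As3+ Sandell-Kolthoff read at A420 nm. Triplicate plates; normalized to 3-nitro-L-tyrosine (positive) and DMSO/NaOH (solvent).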

A short description of experiment [2]: CCTE_Deisenroth_5AR_NBTE_donor: CCTE's 5alpha-reductase NanoBRET Target Engagement Assay […], Deisenroth Lab (AID 2284319; active = hit-call score of the fitted dose curve at least 0.9, where 1 is the maximum; inactive = score below 0.9). The settings on record: actives raise or lower the signal. In a few lines: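 HEK293T cells were reverse transfected with an SRD5A2-NanoLuc vector for 20 h, exposed to test chemical (8 points, 10 nM - 29.9 uM) for 3 h, then testosterone tracer for 2 h more. Donor luminescence (460 nm) was read; bidirectional fit versus DMSO.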
Background: Bioluminescence resonance energy transfer reports proximity on the nanometre scale.

Experiment [3] in a line: CCTE_Deisenroth_5AR_NBTE_acceptor: CCTE's 5alpha-reductase NanoBRET Target Engagement Assay - Autofluorescence Screen, Deisenroth Lab (AID 2284321; active = hit-call score of the fitted dose curve at least 0.9, where 1 is the maximum; inactive = score below 0.9;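 also: compound fluorescence in the acceptor channel under 460 nm excitation flags autofluorescence artifacts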). The settings on record: actives raise or lower the signal. In a few lines:
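Acceptor-channel fluorescence flags artifacts, with excitation fixed at 460 nm. Nominal 100 uM chemical samples were read in triplicate runs, and signal changes were fitted in both directions relative to DMSO.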

Experiment [4] deals with SRD5A2 (gene 6716). Description: CCTE_Deisenroth_5AR_NBTE_ratio: CCTE's 5alpha-reductase NanoBRET Target Engagement Assay - Ratio, Deisenroth Lab (AID 2284322; active = hit-call score of the fitted dose curve at least 0.9, where 1 is the maximum; inactive = score below 0.9). The settings on record: actives raise or lower the signal. In a few lines:
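SRD5A2-NanoLuc HEK293T; cmpd 10 nM-29.9 uM, 3 h preinc + testosterone tracer 2 h; NanoBRET ratio 650/460; bidirectional fit vs DMSO.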

Experiment [5] can be described thus: VALA_TUBHUV_Agonist_CellCount: Viability Assessment in the VALA Sciences human Umbilical Vein Endothelial Tubule Formation (TUBHUV) Agonism Assay (AID 2284309). In a few lines:
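Viability endpoint by fluorescent imaging of fixed nuclear/CD31-stained HUVEC–HDF co-cultures. Readout is cell count, fitted upward against 0.1% DMSO. Compound exposure was 72 h in 10 ng/ml VEGF, after 3-day co-culture priming.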

Experiment [6] is described as follows: VALA_TUBIPS_Agonist_TubuleLength: VALA Sciences human iPS-derived Endothelial Tubule Formation (TUBIPS) Agonism Assay (AID 2284311). In a few lines: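 Agonist-mode readout is the gain in imaged tubule length versus DMSO baseline. It was measured by fluorescence high-content imaging 72 h after dosing human iPSC-derived endothelial cells.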
Experiment [7] in a line: VALA_TUBIPS_Antagonist_TubuleLength: VALA Sciences human iPS-derived Endothelial Tubule Formation (TUBIPS) Antagonist Assay (AID 2284313). In a few lines: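 Tubule length was quantified by high-content imaging of CD31- and nuclear-stained cells, with 0.1% DMSO as neutral and 100 uM suramin as inhibition control. Compounds were applied for 3 days, in 10 ng/ml VEGF, to cultures pre-grown 3 days.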

The nature of experiment [8]: VALA_MIGHUV2_CellCount: Viability Assessment in the VALA Sciences human Umbilical Vein Endothelial Cell Migration (MIGHUV) Assay, Area of Scratch Wound after Recovery (AID 2284314). In a few lines: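 Viability read-out: Hoechst-stained nuclei counted by fluorescence imaging after a 24 h recovery period in fixed, scratched HUVEC plates. Compound was dosed within 30 min of scratching at six concentrations (triplicate); DMSO at 0.1 % served as baseline.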

Experiment [9] in a line: VALA_MIGHUV2_Bcatenin: VALA Sciences human Umbilical Vein Endothelial Cell Migration (MIGHUV) Assay, Nuclear Translocation of beta-Catenin after Recovery (AID 2284315). In a few lines: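 Nuclear beta-catenin imaged by immunofluorescence with Hoechst counterstain in fixed HUVEC, 24 h after scratch wounding and chemical addition. Six-point concentration-response in triplicate; activity scored as signal increase over 0.1% DMSO vehicle.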

Experiment [10] in a line: VALA_MIGHUV2_WoundArea: VALA Sciences human Umbilical Vein Endothelial Cell Migration (MIGHUV) Assay, Area of Scratch Wound after Recovery (AID 2284316). In a few lines:
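Wound-area endpoint read by fluorescence imaging of Hoechst-stained nuclei after a 24 h recovery period following scratch of HUVEC monolayers (9000 cells/well). Chemicals dosed within 30 min post-scratch, triplicate 6-point series, 0.1% DMSO vehicle; Cytochalasin D positive control.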

A short description of experiment [11]: TAMU_PeakParms_SingleDonor1434_Asystole: Texas A&M University (TAMU) 1.5-hr Human Induced Pluripotent Stem Cell (iPSC)-derived Cardiomyocytes Calcium (Ca+2) Flux Assay for Cardiotoxicity: Asystole (quiescence of beating) (AID 2284328). In a few lines: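 Average Ca2+-flux peak frequency (beats/s) was recorded in single-donor iPSC-derived cardiomyocytes after 90 min exposure (0.2–100 uM final, 0.5% DMSO). Asystole POD set as EC95 against DMSO, no preprocessing.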

The nature of experiment [12]: VALA_TUBIPS_Antagonist_CellCount: Viability Assessment in the VALA Sciences human iPS-derived Endothelial Tubule Formation (TUBIPS) Antagonism Assay (AID 2284335).
Experiment [13] is described as follows: VALA_MIGHUV1_ScratchOnly_WoundArea: VALA Sciences human Umbilical Vein Endothelial Cell Migration (MIGHUV) Assay, Area of Scratch Wound Inhibited Recovery (AID 2284336). In a few lines: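 Wound area remaining after 24 h recovery imaged by Hoechst nuclear fluorescence in scratched HUVEC cultures, chemicals added within 30 min of scratching across a 6-point series. Gain of signal fitted against 0.1% DMSO; cytochalasin D positive control.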

The nature of experiment [14]: IUF_NPC2-5_cytotoxicity_72hr: Cytotoxicity Assessment at 72 hours in the Leibniz Research Institute for Environmental Medicine (IUF) Neural Progenitor Cell Migration and Differentiation Assay for Cytotoxicity (NPC2-5) (AID 2284306).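 Also: LDH release into supernatant measured by resorufin fluorescence marking membrane damage.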 In a few lines: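 Membrane-integrity cytotoxicity at 72 h, read as LDH-driven resorufin fluorescence in supernatant. hNPC spheres from fetal cortex differentiate on coated plates in N2 medium, 37C, 5% CO2; seven serial compound concentrations plus solvent control (DMSO ≤0.1%).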

Experiment [15] is described as follows: IUF_NPC2-5_cytotoxicity_120hr: Cytotoxicity Assessment at 120 hours in the Leibniz Research Institute for Environmental Medicine (IUF) Neural Progenitor Cell Migration and Differentiation Assay (NPC2-5) (AID 2284307).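 Also: LDH released into supernatant as membrane damage marker via resorufin fluorescence.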 In a few lines:
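Membrane-integrity loss measured as LDH activity in medium supernatant via resazurin-to-resorufin fluorescence after 120 h exposure. hNPC spheres from GW 16-19 fetal cortex differentiated on poly-D-lysine/laminin, 37C, medium half-refreshed day 3; seven concentrations, DMSO max 0.1%.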

Experiment [16] in a line: IUF_NPC2-5_cell_number_120hr: Cell Number Assessment at 120 hours in the Leibniz Research Institute for Environmental Medicine (IUF) Neural Progenitor Cell Migration and Differentiation Assay (NPC2-5) (AID 2284308; active = hit-call score of the fitted dose curve at least 0.9, where 1 is the maximum; inactive = score below 0.9;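 also: count of Hoechst-stained nuclei in migration zone around plated human neural progenitor spheres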). In a few lines: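 Counting of all Hoechst-stained nuclei in the migration area at 120 h, versus DMSO control. Primary hNPC spheres differentiated on poly-D-lysine/laminin in N2 medium at 37C, dosed from day 0 (7 concentrations, DMSO ≤0.1%), half-refed day 3.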

A short description of experiment [17]: IUF_NPC2-5_viability_120hr: Viability Assessment at 120 hours in the Leibniz Research Institute for Environmental Medicine (IUF) Neural Progenitor Cell Migration and Differentiation Assay (NPC2-5) (AID 2284312; active = hit-call score of the fitted dose curve at least 0.9, where 1 is the maximum; inactive = score below 0.9). In a few lines: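 Alamar blue resorufin fluorescence read after 5 days of differentiation, with compound present from day 0 and replenished at day 3. Primary hNPC spheres on laminin-coated plates, 37C; seven concentrations plus solvent control, fitted against DMSO.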

Experiment [18] in a line: CCTE_Mundy_HCI_iCellGluta_NOG_NeuriteLength: CCTE's Neurite Outgrowth Assay in iCellGluta cells for Neurite Length, Mundy Lab (AID 2284318). In a few lines:
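Automated high-content imaging of betaIII-tubulin (Alexa Fluor-488) and Hoechst-stained cells gave neurite length, normalized to the DMSO baseline.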

The nature of experiment [19]: IUF_NPC1_cytotoxicity_72hr: Cytotoxicity Assessment at 72 hours in the Leibniz Research Institute for Environmental Medicine (IUF) Neural Progenitor Cell Proliferation Assay (NPC1) (AID 2284332).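 Also: rising LDH signal means more cytotoxicity.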 In a few lines: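 LDH in supernatant, resazurin→resorufin fluorescence (RFU), 72 h exposure, no re-dosing. Cells: primary hNPC spheres, one per well, EGF+FGF medium, 37C/5% CO2, pH 7.2-7.6. Fit: positive direction vs baseline and dynamic range.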

For the compound `CC(C)(C)CC(C)(C)c1ccc(O)cc1`, in experiment [1], the AC50 was 66.8 µM (active).

For the compound `C=CC#N`, the outcome in [1] was inactive.

`C=CC(=O)OCCCCCC(C)C`: the result in experiment [1] was inactive.

Take `O=C(Nc1ccc2[nH]ccc2c1)c1cc2cc(F)ccc2n1Cc1cccc(F)c1`: the compound was called inactive in [2] and in [3]. In addition, in experiment [4], the concentration at half-maximal activity (AC50) is 3.93 µM (active).

`CC(C)(c1ccc(OCC2CO2)cc1)c1ccc(OCC2CO2)cc1` (stereo not given): the compound was called inactive in experiment [1], in [2], in experiment [3] and in [4].

Regarding `CC(C)(C)c1cc(O)ccc1O`, the half-maximal activity concentration (AC50) is 11 µM (active) in experiment [5], 74.3 µM (active) in experiment [8], 82.8 µM (active) in experiment [9] and 73 µM (active) in [10]. Further, the outcome in experiment [6], in [7], in experiment [11], in experiment [12] and in experiment [13] was inactive.

With `ClCC(Cl)CCl`, the result in experiment [8], in experiment [10], in experiment [12] and in experiment [13] was inactive.

Take `CC(C)(c1ccccc1)c1ccc(O)c(C(C)(C)c2ccccc2)c1`: the concentration at half-maximal activity (AC50) in experiment [1] was 29.2 µM (active).

As for `CCC[CH2][Sn]([CH2]CCC)([CH2]CCC)[O]C(=O)c1ccccc1`, the call in experiment [1] was inactive. For the same compound, the half-maximal activity concentration (AC50) in [2] is 5.2 µM (active); in experiment [3] it was 6.56 µM (active); in experiment [4], 10 µM (active).

Regarding `CCC1(c2ccc(N)cc2)CCC(=O)NC1=O` (stereo not given), the call in experiment [2], in experiment [3] and in experiment [4] was inactive.

Consider `COP(=O)(OC)O/C(=C\Cl)c1cc(Cl)c(Cl)cc1Cl`, for which the compound was called inactive in experiment [14] and in experiment [1]. For the same compound, the AC50 is 5.39 µM (active) in experiment [15]; 0.356 µM (active) in experiment [16]; 1.06 µM (active) in [17]; 51.5 µM (active) in experiment [18]; 75.5 µM (active) in experiment [19].

Consider `C[C@H]1CCCC(=O)CCC/C=C/c2cc(O)cc(O)c2C(=O)O1`, for which the outcome in experiment [2], in experiment [3] and in experiment [4] was inactive.

As for `CC(=O)[O][Hg][c]1ccccc1`, the concentration at half-maximal activity (AC50) in experiment [2] was 27.1 µM (active); in experiment [3] it was 25.3 µM (active); in experiment [4], 50 µM (active).

`Oc1cccc2cccnc12`: in experiment [11], the outcome was inactive.
